High-throughput results from PubChem.
SKKanGAS inh = SKKanGAS growth inhibition; hit rate 1.3% among 300,000; inhibition, % at 7.5 µM; S. pyogenes SKKanGAS, kanamycin growth, BacTiter-Glo, 6 h;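 active = mean replicate score, as percent of positive control median, at least 50; inconclusive = mean below 50 but one replicate at or above 50; inactive = mean and every replicate below 50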;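 note: strain carries kanamycin resistance gene driven by streptokinase promoter and grows in 40 µg/ml kanamycin; loss of luminescence reflects streptokinase promoter inhibition or plain growth inhibition; 0% = median of DMSO wells and 100% = positive control at its reference dose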
tim23-1 inh = growth inhibitors of tim23-1 mutant yeast; hit rate 1.3% among 330,000; S. cerevisiae tim23-1 growth, BacTiter-Glo luminescence, 24 h; inhibition, % at 20 µM;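 active = growth inhibition of the mutant yeast at or above 50%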;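 note: temperature-sensitive mutant grown at 25 °C; plate controls were DMSO-treated mutant yeast for no effect and medium wells lacking yeast for full effect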
PfHsp90 yeast 2 = inhibits growth of yeast expressing Plasmodium falciparum Hsp90; S. cerevisiae expressing PfHsp90, BacTiter-Glo ATP, 48 h; yeast lacking PDR1 and PDR3 efflux regulators; inhibition, % at 9.4 µM; hit rate 0.32% among 310,000; AID 504621;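 active = every replicate shows inhibition above about 80%, whatever the replicate mean, limit read from the data; inconclusive = mean inhibition reaches the set limit but some replicate falls short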;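 note: 0% = DMSO neutral controls and 100% = 20 µM radicicol positive controls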
tim10-1 inh = tim10-1 yeast growth inhibition; hit rate 2.2% among 330,000; inhibition, % at 20 µM; S. cerevisiae tim10-1 ts strain growth, BacTiter-Glo, 24 h; AID 463190;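 active = inhibition of at least 40%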;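 note: mutant grown at 25 °C; 0% = DMSO wells with yeast and 100% = wells holding no yeast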
Calb FLC = C. albicans growth modulation with fluconazole | hit rate 0.57% among 300,000 | C. albicans CaCi-2 (fluconazole-resistant clinical isolate) + fluconazole, Alamar Blue growth, 48 h | growth inhibition, % (test concentration not listed);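 active = growth inhibition above about 58% in most replicates, limit read from the data, passing the limit was not always enough; inconclusive = exactly half the replicates above a set limit; inactive = most replicates below a set limit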;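 note: all wells also contain fluconazole at 8 µg/ml as a sub-toxic cotreatment; 0% = median of DMSO wells and 100% = median of geldanamycin control wells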
TIM10 inh = TIM10 yeast growth inhibition; S. cerevisiae TIM10 strain growth, BacTiter-Glo luminescence, 24 h; inhibition, % at 10 µM; hit rate 1.4% among 330,000;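 active = inhibition of 40% or more at the single tested concentration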;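 note: wild-type TIM10 isogenic control strain grown at permissive 25 °C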
tim10-1 confirm = tim10-1 yeast growth inhibition, confirmed; shares compounds with tim10-1 inh; S. cerevisiae tim10-1 ts strain growth, BacTiter-Glo, 24 h; inhibition, % at 20 µM; hit rate 56% among 7,400;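 active = inhibition of yeast growth at or above a set limit in either of two repeat tests at 20 µM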;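 note: tim10-1 mutant grown at permissive 25 °C to find synthetic lethal compounds; 0% = DMSO yeast wells and 100% = medium wells without yeast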
* hit, by the source's call; ? = inconclusive; . = no result shown. This is a sample that favours compounds with a hit; in the whole collection about 4.7% have one here.

SMILES | SKKanGAS inh | tim23-1 inh | PfHsp90 yeast 2 | tim10-1 inh | Calb FLC | TIM10 inh | tim10-1 confirm
CC[n+]1c(/C=C2/C=C(C)CC(C)C2)sc2ccccc21 (stereo not given) | -8 | 32 | -2 | 48* | 7 | 39 | 26
CCCCCCCCCCCCC/C=C/[C@@H](O)[C@@H](N)CO | 94* | 35 | 21 | 44* | 38 | 22 | 1
CCOC(=O)c1sc(=S)n(Cc2ccccc2)c1N | -7 | 22 | 0 | 42* | 46 | 16 | 40*
Cc1c(C(=O)Nc2nccs2)oc2ccc(F)cc12 | . | -11 | -8 | -1 | . | -6 | .
CCc1ccccc1NC1Nc2cc(C)nn2S1 (stereo not given) | -12 | 27 | -36 | 27 | -13 | 7 | .
O=C(NC(=S)Nc1ccccc1Br)C1CC1 | 3 | 48 | -17 | 30 | -4 | 10 | .
COc1ccc(C(=O)Nc2cc3c(cc2N2CCCCC2)n(C)c(=O)n3C)cc1OC | 3 | 48 | -20 | 48* | 17 | 12 | 8
O=C(c1csc2c1CCCC2)N1CCN(c2cccc(C(F)(F)F)c2)CC1 | 14 | 33 | . | 56* | 20 | 30 | 33*
COc1cc(/C=C2\CC/C(=C\c3ccc(OCCO)c(OC)c3)C2=O)ccc1OCCO | 38 | 32 | -17 | 49* | 4 | 10 | 40*
COc1cc(C(=O)Nc2ccc3nc(N4CCOCC4)sc3c2)cc(OC)c1OC | . | 30 | -9 | 41* | . | 22 | 16
O=C1c2cccc3c(N4CCCCC4)ccc(c23)C(=O)N1CCO | -3 | 41 | -9 | 46* | 19 | 28 | 29
O=C(c1cc(COc2ccc(F)c(F)c2)on1)N1CCN(C2CCCCC2)C(=O)C1 | 2 | 33 | -23 | 40* | 2 | -18 | -29
O=C(COC(=O)CCS(=O)(=O)c1ccccc1)Nc1cc(S(=O)(=O)N2CCCCC2)ccc1Cl | -4 | 38 | . | 40* | -2 | 27 | 42*
Cc1ccc(NC(=O)CN2C(=O)S/C(=C\c3ccccn3)C2=O)cc1 | -12 | -16 | -6 | -6 | 2 | -8 | .
COC(=O)C(Cc1ccccc1)OS(N)(=O)=O (stereo not given) | -1 | 12 | -5 | -5 | 7 | 2 | .
COc1cccc(CN2CCN(S(=O)(=O)c3ccc(Br)cc3)CC2)c1 | -17 | 21 | . | 17 | 9 | 4 | .
Cc1c(C(=N)C(C#N)C#N)c(=N)oc2c1ccc1ccccc12 | 14 | 20 | 1 | 41* | 20 | 35 | 29
N/C(=N\OC(=O)COc1ccc2ccccc2c1Br)c1ccccn1 | 17 | 31 | -27 | 43* | 5 | 36 | 55*
C=CCNC(=S)NNc1nc2c(c(=O)[nH]1)C1(CCCCC1)Cc1ccccc1-2 | 12 | 31 | -12 | 52* | ? | 39 | 42*
Cn1c2ccccc2c2c(C(=O)N3CCN(c4ccccc4)CC3)cn(C3CCCC3)c(=O)c21 | 19 | 34 | -17 | 39 | 31 | 28 | .
CCOC(=O)/C(=N/Nc1ccccc1)c1csc(Nc2ccccc2)n1 | 91* | 38 | 1 | 48* | -27 | 34 | 19
C=CCN1C(=O)C(O)(CC(=O)c2ccc(-n3cccc3)cc2)c2ccccc21 (stereo not given) | 3 | 39 | -8 | 43* | ? | 29 | 36*
Cc1cc(C)c(S(=O)(=O)N2CCCC(C(=O)NCc3ccncc3)C2)c(C)c1 (stereo not given) | 6 | 9 | -38 | 1 | 3 | 0 | .
Cn1ccsc1=NC(=O)c1ccc(S(C)(=O)=O)c([N+](=O)[O-])c1 | 7 | 35 | 7 | 40* | -10 | 31 | 28*
c1ccc(-c2nnn(C34CC5CC(CC(C5)C3)C4)n2)cc1 | 0 | 22 | 12 | 47* | -11 | 27 | 12
SMILES | SKKanGAS inh | tim23-1 inh | PfHsp90 yeast 2 | tim10-1 inh | Calb FLC | TIM10 inh | tim10-1 confirm
COc1ccc(-c2[nH]c(-c3ccc4c(c3)OCO4)nc2-c2ccccc2)cc1 | 25 | 49 | 59 | 54* | -3 | 22 | 28
CCOC(=O)N1CCN(c2nnc(-c3ccccc3)c3ccccc23)CC1 | 2 | 33 | -17 | 29 | 13 | 4 | .
COc1ccccc1CN1CC(C(=O)NCc2cc(F)cc(C(F)(F)F)c2)CCC1=O (stereo not given) | -2 | 8 | -61 | 0 | 2 | 11 | .
COc1ccc(S(=O)(=O)N2CCCCC2)cc1NC(=O)CCC(=O)N1CCC(c2ccccc2)=N1 | . | . | 11 | . | . | . | .
Fc1cccc(-c2n[nH]c(=S)n2-c2ccccc2)c1 | 4 | 8 | 7 | -8 | -1 | -15 | .
CN1CCN(c2ccccc2NC(=O)c2ccc(-c3cccc(Cl)c3)o2)CC1 | 9 | 44 | 22 | 60* | -11 | 36 | 47*
CCOC(=O)[C@H]1[C@H]2COc3ccc(C)cc3[C@@H]2N2C(=O)c3cc(Cl)ccc3NC(=O)[C@@]12C | . | 34 | -26 | 40* | . | 23 | 17
Fc1ccc(/C=N/NC(=S)Nc2ccc(Cl)cc2Cl)cc1 | -6 | -13 | 9 | 16 | 0 | 8 | .
Cc1ccc(NC(=O)CCCSc2ccccc2)cc1S(=O)(=O)N1CCOCC1 | -13 | -5 | 0 | -15 | -3 | -5 | .
COc1ccc(N2CCN(C(=O)CSc3nnc4n3C(C)(C)Cc3ccccc3-4)CC2)cc1 | -4 | 38 | 3 | 46* | -1 | 17 | 25
COc1ccc(NC(=O)C2CCN(S(=O)(=O)c3cccc4cccnc34)CC2)cc1 | 3 | 0 | -11 | -11 | -1 | 3 | .
COCC(C)n1c(-c2ccc3c(c2)NC(=O)CO3)csc1=Nc1ccc(OC(F)F)cc1 (stereo not given) | 19 | 11 | 14 | 31 | -11 | 13 | .
CCCNC(=O)c1cc(S(=O)(=O)N2CCc3ccccc32)cn1C | 1 | 4 | 22 | 4 | -4 | -2 | .
O=C(c1ccc(Br)cc1)N1CCC(C(=O)N2CCN(Cc3ccccc3)CC2)CC1 | -12 | -1 | 32 | 12 | 23 | 12 | .
O=C(c1ccco1)N1CCN=C1SCc1ccccc1F | 7 | 27 | 2 | 44* | 0 | 16 | 16
CCOC(=O)Cn1cc(/C=C/[N+](=O)[O-])c2ccccc21 | -9 | 10 | 15 | 21 | -7 | 26 | .
O=C(c1cccc(S(=O)(=O)Nc2ccc(Br)cc2)c1)N1CCCC1 | 4 | 5 | -8 | 3 | 12 | 12 | .
COc1ccc(-n2cccc2/C=C2\C(=N)N3N=C(C(C)C)SC3=NC2=O)cc1 | 33 | 25 | -21 | 40* | 98* | 7 | 26
O=C(NNc1cccc(Cl)n1)c1cccnc1Cl | -2 | 16 | 0 | 9 | 3 | 13 | .
Cc1c[nH]c2ccccc12 | . | 7 | 14 | -8 | . | 5 | .
COc1ccc(OCC(=O)OCC(=O)NC2CCCCC2C)cc1 (stereo not given) | . | 16 | -8 | 15 | . | 3 | .
CS(=O)(=O)N1CCN(C(=O)NC23CC4CC(CC(C4)C2)C3)CC1 | -5 | -12 | -2 | 13 | -9 | -2 | .
